Assay outcomes from PubChem BioAssay.
SSB-PriA inh = inhibitors of Klebsiella pneumoniae PriA binding to SSB C-terminal tail, primary screen, biochemical, AlphaScreen | PriA–SSB C-terminal tail interaction (Klebsiella pneumoniae) | AlphaScreen SSBct-PriA binding, biotinylated peptide | inhibition, % at 33 µM | hit rate 0.6% among 430,000; in the data active means inhibition mostly above about 37%, no sharp cut-off; inactive means mostly below about 20%;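 further: plate controls were negative control peptide for no effect and reference peptide for full effect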
PrPC TRFRET = inhibitors of human cell surface prion protein PrPC, primary screen, cell-based, TR-FRET; Major prion protein (Homo sapiens), P04156; TR-FRET read-out; inhibition, % at 13.8 µM; hit rate 0.43% among 370,000; AID 720596, 2013; in the data active means inhibition above about 24%; further: 0% = median of the test wells and 100% = reference compound wells
TcdB inh = TcdB glycohydrolase inhibitors, primary screen, biochemical, single point, plate reader; Toxin B (Clostridioides difficile), P18177; TcdB glycohydrolase enzymatic assay; inhibition, % at 9.99 µM; hit rate 0.24% among 350,000; in the data active means inhibition above about 10%
DUSP3 inh = VHR1 phosphatase inhibitors, primary screen, biochemical, absorbance, uHTS; Dual specificity protein phosphatase 3 (Homo sapiens), P51452; recombinant VHR phosphatase, pNPP absorbance; inhibition, % at 13.3 µM; hit rate 0.52% among 290,000; AID 1654, 2009; in the data active means inhibition above about 50%
Target sequence (P51452 whole entry, looked up): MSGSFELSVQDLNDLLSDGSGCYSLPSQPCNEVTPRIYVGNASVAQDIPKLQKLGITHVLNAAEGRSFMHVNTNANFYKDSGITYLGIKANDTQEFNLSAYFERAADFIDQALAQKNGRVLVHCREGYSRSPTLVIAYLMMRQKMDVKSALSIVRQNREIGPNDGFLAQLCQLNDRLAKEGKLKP
Vc quorum ag = inducers of Vibrio cholerae quorum light production without autoinducers, primary screen, BH1578 luxS cqsA deficient, single point; V. cholerae BH1578 lux reporter, luminescence, 6 h; activation, % at 18.7 µM; hit rate 0.16% among 350,000; AID 588436, 2011; in the data active means activation mostly above about 9.7%, no sharp cut-off
CCHF vOTU inh-1 = CCHFV vOTU protease inhibitors, primary screen, biochemical, Pep-AMC substrate, fluorescence; Crimean-Congo hemorrhagic fever virus L polyprotein viral ovarian tumor (vOTU) protease …; inhibition, % at 11.5 µM; hit rate 0.55% among 370,000; further: 0% = vehicle wells with enzyme and 100% = no enzyme wells
CCHF vOTU inh-2 = CCHFV vOTU protease inhibitors, confirmation, biochemical, Pep-AMC substrate, fluorescence | shares compounds with CCHF vOTU inh-1 | inhibition, % at 11.5 µM | hit rate 17% among 1,900 | Recombinant CCHFV vOTU
Starred values were filed as active, the others as inactive. An excerpt weighted towards active compounds, which were near 1.5% of everything screened. Unless noted, no stated cut-off is given here; in the data, active means inhibition above about 30%; inactive means the rest.

For Cc1cc(C)c(C#N)c(N2CCN(C(=O)C3COc4ccccc4O3)CC2)n1 (centres undefined) the results were SSB-PriA inh 10.6, PrPC TRFRET -7.5, TcdB inh 0.1, Vc quorum ag -0.4, CCHF vOTU inh-1 48.2* and CCHF vOTU inh-2 -29.9.
Screening O=C1C2C3C=CC(c4ccccc4)(C2C(=O)N1c1cccc(Cl)c1)C1C(=O)N(c2cccc(Cl)c2)C(=O)C31 (centres undefined) returned SSB-PriA inh 6.1, PrPC TRFRET -9.8, DUSP3 inh 25.5, Vc quorum ag 3.6, CCHF vOTU inh-1 38.1* and CCHF vOTU inh-2 -12.6.
Screening c1ccc(-c2nc3ccccc3nc2N2CCCCC2)cc1 returned SSB-PriA inh -88.0.
Screening COc1cnc(-c2ccccn2)nc1Oc1cccc(C(F)(F)F)c1 returned PrPC TRFRET 0.4, TcdB inh 1.8, DUSP3 inh 23.1, Vc quorum ag -0.9 and CCHF vOTU inh-1 11.6.
`CCc1ccccc1NC(=O)Nc1cnc(N2CCN(C)CC2)nc1` gave SSB-PriA inh 7.0.
COC(=O)C1=C(C)NC(C)=C(C(=O)OC)C1c1ccc(NC(C)=O)cc1 was read as SSB-PriA inh 2.8, PrPC TRFRET 1.4, TcdB inh -0.6, DUSP3 inh 3.5, Vc quorum ag 8.3 and CCHF vOTU inh-1 -11.2.
For O=S(=O)(N=C1C=CC(=NS(=O)(=O)c2ccccc2)c2ccccc21)c1ccccc1 the results were PrPC TRFRET 1.7, TcdB inh 0.5, Vc quorum ag -9.1, CCHF vOTU inh-1 71.6* and CCHF vOTU inh-2 68.3*.
For CCc1ccccc1NC(=O)N1CCN(c2ccc3nnc(C4CC4)n3n2)CC1 the results were SSB-PriA inh -11.0.
Screening COC(=O)[C@]12C[C@H](CC(=O)NCCc3ccccc3OC)C(=O)N(Cc3ccc(Cl)cc3Cl)C1=C[C@H](C(C)(C)C)O[C@@H]2C returned PrPC TRFRET -1.3, CCHF vOTU inh-1 29.9* and CCHF vOTU inh-2 13.0.
Screening O=C(O)c1ccc(NC2=C/C(=N/S(=O)(=O)c3cccs3)c3ccccc3C2=O)cc1 returned PrPC TRFRET -27.5, TcdB inh -0.7, Vc quorum ag -1.4, CCHF vOTU inh-1 110.1* and CCHF vOTU inh-2 104.8*.
`O=C1C=CC(=O)c2c(O)c(CO)c(CO)c(O)c21` gave SSB-PriA inh 4.0, PrPC TRFRET -18.2, TcdB inh -2.7, Vc quorum ag inactive, CCHF vOTU inh-1 77.7* and CCHF vOTU inh-2 69.3*.
CC(C)(C)c1ccc(C(=O)N2CCOC23CCCCC3)cc1 was read as PrPC TRFRET 1.2, TcdB inh -0.8, CCHF vOTU inh-1 33.6* and CCHF vOTU inh-2 -15.0.
Screening O=C(NC[C@H](O)Cn1ccccc1=O)c1ccc(OC(F)(F)F)cc1 returned SSB-PriA inh -1.0.
O=C(NCc1ccco1)C1CCN(c2cc(-n3ccc4ccccc43)ncn2)CC1 was read as SSB-PriA inh -13.0.
COc1ccc(NC(=O)CSC2CC(=O)N(c3ccc(C)c(C)c3)C2=O)cc1 (centres undefined) was read as SSB-PriA inh 4.0.
`COc1ccc(N2CC(C(=O)N[C@@H](C)C(=O)NC3CCCCC3)CC2=O)cc1` (some centres undefined) gave SSB-PriA inh 0.4, PrPC TRFRET -9.3, TcdB inh -3.2, DUSP3 inh 9.1, Vc quorum ag -0.4 and CCHF vOTU inh-1 3.1.
O=C(CCC(=O)Nc1ccc(Cl)cc1Cl)N/N=C/c1ccc([N+](=O)[O-])o1 was read as PrPC TRFRET -20.4, TcdB inh 1.2, DUSP3 inh 0.6, Vc quorum ag 0.0, CCHF vOTU inh-1 38.7* and CCHF vOTU inh-2 -4.7.
Screening CC(=O)c1cccc(NC(=O)c2cc(-c3ccco3)nc3c2c(C)nn3C2CCS(=O)(=O)C2)c1 (centres undefined) returned SSB-PriA inh 25.0.
For COc1ccc(/C=N/NC(=O)c2nn(-c3ccccc3)c(=O)c3c(N)scc23)cc1 the results were PrPC TRFRET -32.6, DUSP3 inh -4.3, Vc quorum ag 0.2, CCHF vOTU inh-1 50.1* and CCHF vOTU inh-2 91.1*.
For Cc1ccc2nc(N3CCN(C(=O)c4ccc(F)cc4)CC3)c(C#N)cc2c1 the results were SSB-PriA inh 6.5, PrPC TRFRET -14.5, TcdB inh 1.5, DUSP3 inh 6.5, Vc quorum ag 2.2 and CCHF vOTU inh-1 -17.9.
Cn1nc(-c2ccc(F)cc2)cc1C(=O)NCCc1nc2c(c(C(F)(F)F)n1)CCCC2 was read as SSB-PriA inh -9.0.
COc1cc(Cl)c(C)cc1NC(=O)CN1C(=O)C2CCCCC2C1=O (centres undefined) was read as SSB-PriA inh -8.2, PrPC TRFRET -5.4, TcdB inh 1.2, Vc quorum ag inactive, CCHF vOTU inh-1 31.9* and CCHF vOTU inh-2 -14.0.
Screening Cc1ccc2nc(N3C(=O)C(O)=C(C(=O)c4ccco4)C3c3ccc(O)cc3)sc2c1 (centres undefined) returned PrPC TRFRET -6.3, TcdB inh 1.6, DUSP3 inh -19.2, Vc quorum ag -0.2 and CCHF vOTU inh-1 24.9.
Screening O=c1c(O)c(-c2ccc(O)cc2)oc2cc(O)cc(O)c12 returned SSB-PriA inh 7.9, PrPC TRFRET -11.7, TcdB inh -0.7, Vc quorum ag -0.3, CCHF vOTU inh-1 30.6* and CCHF vOTU inh-2 -1.6.
CC(C)(C)c1ccccc1NC(=O)Nc1nc(C(N)Cc2ccc(F)cc2)cs1 (centres undefined) was read as PrPC TRFRET 4.1, TcdB inh 0.1, Vc quorum ag inactive, CCHF vOTU inh-1 30.2* and CCHF vOTU inh-2 -23.3.
COc1ccc(NC(=S)NNc2ccc(S(=O)(=O)Nc3ccccc3C(=O)O)cc2[N+](=O)[O-])cc1 was read as SSB-PriA inh 55.1*, PrPC TRFRET -31.1, TcdB inh -4.4, DUSP3 inh 25.0, Vc quorum ag -0.3, CCHF vOTU inh-1 32.8* and CCHF vOTU inh-2 16.1.
